In ChEMBL document CHEMBL1961873, “Compounds: GSK PKIS; Assays: Nanosyn kinase panel” (2012):

Columns and labels:
[1] = molecular target: Tyrosine-protein kinase Fyn (Homo sapiens) (UniProt P06241); details: at 1 µM
[2] = molecular target: Tyrosine-protein kinase HCK (Homo sapiens) (UniProt P08631); details: at 0.1 µM
[3] = molecular target: Tyrosine-protein kinase HCK (Homo sapiens) (UniProt P08631); details: at 1 µM
[4] = molecular target: Insulin-like growth factor 1 receptor (Homo sapiens) (UniProt P08069); details: at 0.1 µM
Chain of Insulin-like growth factor 1 receptor (Homo sapiens) (P08069 31-736 limits assumed): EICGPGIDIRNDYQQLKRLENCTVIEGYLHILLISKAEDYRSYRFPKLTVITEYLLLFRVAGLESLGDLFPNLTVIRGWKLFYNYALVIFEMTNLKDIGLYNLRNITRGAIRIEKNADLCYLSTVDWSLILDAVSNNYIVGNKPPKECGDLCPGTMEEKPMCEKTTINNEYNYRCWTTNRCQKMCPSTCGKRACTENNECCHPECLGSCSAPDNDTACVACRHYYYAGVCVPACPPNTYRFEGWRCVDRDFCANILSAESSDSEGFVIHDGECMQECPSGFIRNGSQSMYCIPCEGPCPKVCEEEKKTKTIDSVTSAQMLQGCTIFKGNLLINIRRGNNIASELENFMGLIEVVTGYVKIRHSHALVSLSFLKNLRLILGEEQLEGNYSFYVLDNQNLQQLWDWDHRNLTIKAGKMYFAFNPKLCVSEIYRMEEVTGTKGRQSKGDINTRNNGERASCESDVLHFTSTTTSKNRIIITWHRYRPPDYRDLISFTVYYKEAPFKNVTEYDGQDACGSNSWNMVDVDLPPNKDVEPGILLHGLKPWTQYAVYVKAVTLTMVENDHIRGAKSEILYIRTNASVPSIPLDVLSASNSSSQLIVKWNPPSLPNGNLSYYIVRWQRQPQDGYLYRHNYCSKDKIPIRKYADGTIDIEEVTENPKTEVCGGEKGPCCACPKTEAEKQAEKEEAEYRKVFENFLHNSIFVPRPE
Chain of Insulin-like growth factor 1 receptor (Homo sapiens) (P08069 741-1367 limits assumed): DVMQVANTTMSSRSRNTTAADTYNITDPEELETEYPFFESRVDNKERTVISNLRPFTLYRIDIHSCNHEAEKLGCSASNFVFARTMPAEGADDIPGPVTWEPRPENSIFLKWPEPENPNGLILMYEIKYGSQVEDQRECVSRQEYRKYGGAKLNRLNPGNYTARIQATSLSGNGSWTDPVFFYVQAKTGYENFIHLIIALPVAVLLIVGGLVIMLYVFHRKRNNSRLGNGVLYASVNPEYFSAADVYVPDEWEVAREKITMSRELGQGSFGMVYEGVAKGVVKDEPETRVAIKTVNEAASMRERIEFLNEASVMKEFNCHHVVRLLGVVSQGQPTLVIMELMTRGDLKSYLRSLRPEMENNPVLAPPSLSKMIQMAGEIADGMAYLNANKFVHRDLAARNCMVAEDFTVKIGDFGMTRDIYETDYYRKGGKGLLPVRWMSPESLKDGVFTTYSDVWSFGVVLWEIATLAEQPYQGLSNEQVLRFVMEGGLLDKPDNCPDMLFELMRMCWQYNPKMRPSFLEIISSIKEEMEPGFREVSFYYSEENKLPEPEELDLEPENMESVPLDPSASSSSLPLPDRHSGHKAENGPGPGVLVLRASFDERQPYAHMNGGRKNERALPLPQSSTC

[5] = molecular target: Insulin-like growth factor 1 receptor (Homo sapiens) (UniProt P08069); details: at 1 µM
[6] = molecular target: Insulin receptor (Homo sapiens) (UniProt P06213); details: at 0.1 µM
[7] = molecular target: Insulin receptor (Homo sapiens) (UniProt P06213); details: at 1 µM
[8] = molecular target: Insulin receptor-related protein (Homo sapiens) (UniProt P14616); details: at 0.1 µM
[9] = molecular target: Insulin receptor-related protein (Homo sapiens) (UniProt P14616); details: at 1 µM
[10] = molecular target: T1, Tyrosine-protein kinase ITK/TSK (Homo sapiens) (UniProt Q08881); details: at 0.1 µM
T1 sequence (whole entry): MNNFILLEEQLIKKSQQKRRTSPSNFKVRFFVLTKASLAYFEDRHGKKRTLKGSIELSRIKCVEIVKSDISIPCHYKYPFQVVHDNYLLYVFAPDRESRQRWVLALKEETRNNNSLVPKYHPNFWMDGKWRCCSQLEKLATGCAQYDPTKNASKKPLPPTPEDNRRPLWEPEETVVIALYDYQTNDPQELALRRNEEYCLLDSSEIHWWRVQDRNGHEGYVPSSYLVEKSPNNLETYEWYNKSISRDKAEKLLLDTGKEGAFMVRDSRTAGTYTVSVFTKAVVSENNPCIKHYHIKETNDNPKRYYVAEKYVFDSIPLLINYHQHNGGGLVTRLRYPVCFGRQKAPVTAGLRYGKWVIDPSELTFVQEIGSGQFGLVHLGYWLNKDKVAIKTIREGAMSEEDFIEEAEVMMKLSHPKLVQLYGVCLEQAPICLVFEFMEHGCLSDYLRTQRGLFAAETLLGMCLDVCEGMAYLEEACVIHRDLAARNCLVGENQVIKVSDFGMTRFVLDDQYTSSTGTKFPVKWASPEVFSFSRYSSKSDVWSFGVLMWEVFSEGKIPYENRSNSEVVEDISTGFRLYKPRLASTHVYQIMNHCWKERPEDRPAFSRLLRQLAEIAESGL

[11] = molecular target: T1, Tyrosine-protein kinase ITK/TSK (Homo sapiens); details: at 1 µM
[12] = molecular target: Tyrosine-protein kinase JAK1 (Homo sapiens) (UniProt P23458); details: at 0.1 µM
Chain of Tyrosine-protein kinase JAK1 (Homo sapiens) (P23458 whole entry): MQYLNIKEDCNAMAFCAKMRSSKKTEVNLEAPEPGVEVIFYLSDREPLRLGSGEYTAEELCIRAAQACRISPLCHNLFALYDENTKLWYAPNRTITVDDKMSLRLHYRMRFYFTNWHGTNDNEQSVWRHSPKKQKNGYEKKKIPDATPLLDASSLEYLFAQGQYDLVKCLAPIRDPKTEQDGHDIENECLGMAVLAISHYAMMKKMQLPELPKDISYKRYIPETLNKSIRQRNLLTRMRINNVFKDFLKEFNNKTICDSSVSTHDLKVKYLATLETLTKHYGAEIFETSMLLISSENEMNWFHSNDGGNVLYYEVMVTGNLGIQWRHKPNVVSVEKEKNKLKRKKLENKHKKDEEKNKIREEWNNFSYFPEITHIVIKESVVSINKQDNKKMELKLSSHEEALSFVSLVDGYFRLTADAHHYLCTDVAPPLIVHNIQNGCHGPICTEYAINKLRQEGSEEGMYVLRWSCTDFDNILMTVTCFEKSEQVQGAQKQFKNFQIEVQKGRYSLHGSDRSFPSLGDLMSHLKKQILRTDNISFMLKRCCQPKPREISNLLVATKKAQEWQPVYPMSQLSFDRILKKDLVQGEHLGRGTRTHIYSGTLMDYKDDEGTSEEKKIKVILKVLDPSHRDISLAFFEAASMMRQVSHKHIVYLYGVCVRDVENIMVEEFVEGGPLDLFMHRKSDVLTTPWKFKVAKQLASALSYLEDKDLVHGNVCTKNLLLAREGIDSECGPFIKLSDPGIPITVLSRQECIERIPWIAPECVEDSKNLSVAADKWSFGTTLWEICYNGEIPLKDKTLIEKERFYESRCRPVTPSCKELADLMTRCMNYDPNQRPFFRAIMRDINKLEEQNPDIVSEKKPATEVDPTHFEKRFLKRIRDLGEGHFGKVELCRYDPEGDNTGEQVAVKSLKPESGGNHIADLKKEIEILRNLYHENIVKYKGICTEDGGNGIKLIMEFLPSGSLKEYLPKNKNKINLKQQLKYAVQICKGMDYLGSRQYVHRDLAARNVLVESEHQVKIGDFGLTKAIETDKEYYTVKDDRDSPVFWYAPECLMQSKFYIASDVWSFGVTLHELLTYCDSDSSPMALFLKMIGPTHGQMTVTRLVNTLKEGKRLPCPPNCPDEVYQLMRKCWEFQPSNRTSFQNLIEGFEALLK

[13] = molecular target: Tyrosine-protein kinase JAK1 (Homo sapiens) (UniProt P23458); details: at 1 µM
[14] = molecular target: Tyrosine-protein kinase JAK2 (Homo sapiens) (UniProt O60674); details: at 0.1 µM
[15] = molecular target: Tyrosine-protein kinase JAK2 (Homo sapiens) (UniProt O60674); details: at 1 µM
[16] = molecular target: T2, Tyrosine-protein kinase JAK3 (Homo sapiens) (UniProt P52333); details: at 0.1 µM
T2 sequence (whole entry): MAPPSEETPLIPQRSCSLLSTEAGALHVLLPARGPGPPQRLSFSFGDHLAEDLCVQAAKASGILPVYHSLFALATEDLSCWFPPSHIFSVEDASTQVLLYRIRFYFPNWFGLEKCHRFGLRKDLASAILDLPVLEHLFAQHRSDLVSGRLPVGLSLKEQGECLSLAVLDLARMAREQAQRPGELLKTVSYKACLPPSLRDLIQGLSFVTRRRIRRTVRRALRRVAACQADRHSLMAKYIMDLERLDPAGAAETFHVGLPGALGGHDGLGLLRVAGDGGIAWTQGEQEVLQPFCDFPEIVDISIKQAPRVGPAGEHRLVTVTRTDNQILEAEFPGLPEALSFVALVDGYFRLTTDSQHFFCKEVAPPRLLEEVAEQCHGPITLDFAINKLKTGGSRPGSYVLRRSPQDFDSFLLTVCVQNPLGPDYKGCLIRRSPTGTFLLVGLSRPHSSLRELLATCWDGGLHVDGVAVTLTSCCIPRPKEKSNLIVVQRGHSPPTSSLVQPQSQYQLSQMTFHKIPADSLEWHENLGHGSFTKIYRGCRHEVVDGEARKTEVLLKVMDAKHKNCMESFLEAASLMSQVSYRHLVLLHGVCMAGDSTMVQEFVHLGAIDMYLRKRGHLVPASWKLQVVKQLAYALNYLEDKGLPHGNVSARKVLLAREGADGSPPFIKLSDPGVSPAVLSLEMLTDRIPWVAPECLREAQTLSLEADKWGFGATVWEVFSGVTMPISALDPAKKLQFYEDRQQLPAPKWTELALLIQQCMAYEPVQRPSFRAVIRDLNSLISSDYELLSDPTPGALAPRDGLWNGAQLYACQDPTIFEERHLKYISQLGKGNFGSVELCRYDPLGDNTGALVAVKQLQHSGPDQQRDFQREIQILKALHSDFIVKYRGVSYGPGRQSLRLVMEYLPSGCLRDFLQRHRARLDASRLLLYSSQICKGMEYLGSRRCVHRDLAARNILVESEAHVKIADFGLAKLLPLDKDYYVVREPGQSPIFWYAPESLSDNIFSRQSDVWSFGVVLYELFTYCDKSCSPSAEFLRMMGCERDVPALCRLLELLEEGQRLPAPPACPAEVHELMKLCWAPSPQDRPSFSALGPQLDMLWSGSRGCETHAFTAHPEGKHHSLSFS

[17] = molecular target: T2, Tyrosine-protein kinase JAK3 (Homo sapiens); details: at 1 µM
[18] = molecular target: Vascular endothelial growth factor receptor 2 (Homo sapiens) (UniProt P35968); details: at 0.1 µM
Chain of Vascular endothelial growth factor receptor 2 (Homo sapiens) (P35968 whole entry): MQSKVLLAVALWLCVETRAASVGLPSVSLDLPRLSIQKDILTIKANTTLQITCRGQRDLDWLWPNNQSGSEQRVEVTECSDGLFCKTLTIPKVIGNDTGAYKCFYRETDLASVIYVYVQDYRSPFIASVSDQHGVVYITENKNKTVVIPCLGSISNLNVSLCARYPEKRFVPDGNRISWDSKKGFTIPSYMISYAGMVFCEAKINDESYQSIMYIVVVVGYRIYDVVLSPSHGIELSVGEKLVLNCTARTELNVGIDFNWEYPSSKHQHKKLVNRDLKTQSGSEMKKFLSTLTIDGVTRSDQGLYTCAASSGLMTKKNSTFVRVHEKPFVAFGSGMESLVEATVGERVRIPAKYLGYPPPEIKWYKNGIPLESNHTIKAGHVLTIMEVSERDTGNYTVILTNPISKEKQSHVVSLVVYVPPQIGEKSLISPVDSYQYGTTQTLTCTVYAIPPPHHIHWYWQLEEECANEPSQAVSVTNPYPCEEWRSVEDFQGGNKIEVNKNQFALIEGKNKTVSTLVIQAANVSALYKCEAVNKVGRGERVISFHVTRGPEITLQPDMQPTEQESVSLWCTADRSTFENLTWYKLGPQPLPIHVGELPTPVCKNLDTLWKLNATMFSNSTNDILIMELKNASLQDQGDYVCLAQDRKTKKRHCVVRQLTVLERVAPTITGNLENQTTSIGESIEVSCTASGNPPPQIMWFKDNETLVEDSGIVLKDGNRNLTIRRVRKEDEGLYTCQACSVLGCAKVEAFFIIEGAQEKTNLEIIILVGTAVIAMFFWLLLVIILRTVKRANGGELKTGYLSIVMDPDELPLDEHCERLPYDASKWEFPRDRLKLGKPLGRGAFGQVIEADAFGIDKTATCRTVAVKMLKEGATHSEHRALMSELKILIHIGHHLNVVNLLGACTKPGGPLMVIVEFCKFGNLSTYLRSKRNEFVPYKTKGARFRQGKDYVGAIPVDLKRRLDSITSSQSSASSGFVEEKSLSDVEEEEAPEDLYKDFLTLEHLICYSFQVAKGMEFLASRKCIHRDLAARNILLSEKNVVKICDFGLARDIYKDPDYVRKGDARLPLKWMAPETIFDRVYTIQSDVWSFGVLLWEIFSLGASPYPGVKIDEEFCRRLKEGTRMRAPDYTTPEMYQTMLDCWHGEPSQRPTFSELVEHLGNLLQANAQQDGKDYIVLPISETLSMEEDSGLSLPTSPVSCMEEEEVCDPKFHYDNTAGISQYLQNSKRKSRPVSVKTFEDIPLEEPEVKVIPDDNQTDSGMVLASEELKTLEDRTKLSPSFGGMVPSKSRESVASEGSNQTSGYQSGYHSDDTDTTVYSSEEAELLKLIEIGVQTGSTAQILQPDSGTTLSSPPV

[19] = molecular target: Vascular endothelial growth factor receptor 2 (Homo sapiens) (UniProt P35968); details: at 1 µM
[20] = molecular target: Mast/stem cell growth factor receptor Kit (Homo sapiens) (UniProt P10721); details: at 0.1 µM;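 further: values are mean inhibition of KIT, from the GSK PKIS dataset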

Chain of Tyrosine-protein kinase HCK (Homo sapiens) (P08631 2-526 limits assumed): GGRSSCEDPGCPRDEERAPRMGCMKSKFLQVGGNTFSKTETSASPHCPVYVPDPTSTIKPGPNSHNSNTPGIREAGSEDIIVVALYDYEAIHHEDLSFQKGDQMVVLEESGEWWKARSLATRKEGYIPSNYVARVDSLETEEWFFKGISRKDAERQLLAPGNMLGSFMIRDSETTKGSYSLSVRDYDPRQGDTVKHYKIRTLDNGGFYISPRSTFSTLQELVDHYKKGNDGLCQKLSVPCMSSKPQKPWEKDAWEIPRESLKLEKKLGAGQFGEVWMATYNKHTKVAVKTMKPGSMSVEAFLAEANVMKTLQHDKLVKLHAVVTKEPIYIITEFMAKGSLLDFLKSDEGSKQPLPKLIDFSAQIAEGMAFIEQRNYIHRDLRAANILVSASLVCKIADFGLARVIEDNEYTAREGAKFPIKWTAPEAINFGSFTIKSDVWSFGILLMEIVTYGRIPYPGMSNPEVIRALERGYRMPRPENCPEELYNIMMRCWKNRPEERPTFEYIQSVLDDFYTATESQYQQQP
Chain of Tyrosine-protein kinase Fyn (Homo sapiens) (P06241 2-537 limits assumed): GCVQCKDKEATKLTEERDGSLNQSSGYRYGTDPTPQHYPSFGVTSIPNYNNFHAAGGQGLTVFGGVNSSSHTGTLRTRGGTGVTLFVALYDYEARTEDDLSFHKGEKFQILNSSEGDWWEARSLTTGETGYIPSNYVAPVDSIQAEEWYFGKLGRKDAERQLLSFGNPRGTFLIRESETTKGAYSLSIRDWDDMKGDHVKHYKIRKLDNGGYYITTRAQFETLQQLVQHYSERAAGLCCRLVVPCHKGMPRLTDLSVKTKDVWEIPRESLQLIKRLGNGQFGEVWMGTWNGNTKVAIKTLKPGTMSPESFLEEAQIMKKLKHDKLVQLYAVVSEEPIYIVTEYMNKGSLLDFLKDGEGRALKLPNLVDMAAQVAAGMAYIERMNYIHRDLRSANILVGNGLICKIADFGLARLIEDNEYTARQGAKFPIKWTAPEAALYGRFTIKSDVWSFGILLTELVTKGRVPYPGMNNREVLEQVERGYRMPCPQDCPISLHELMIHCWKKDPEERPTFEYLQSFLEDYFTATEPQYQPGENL

Row | SMILES | inhibition [1] [%] | inhibition [2] [%] | inhibition [3] [%] | inhibition [4] [%] | inhibition [5] [%] | inhibition [6] [%] | inhibition [7] [%] | inhibition [8] [%] | inhibition [9] [%] | inhibition [10] [%] | inhibition [11] [%] | inhibition [12] [%] | inhibition [13] [%] | inhibition [14] [%] | inhibition [15] [%] | inhibition [16] [%] | inhibition [17] [%] | inhibition [18] [%] | inhibition [19] [%] | inhibition [20] [%]
1 | NS(=O)(=O)c1cccc(-c2cc3ccncc3cc2OCc2ccccc2)c1 | 4.87 | 7.87 | 11.1 | 9.68 | 10.4 | 2.6 | 4.4 | 2.82 | 1.54 | 1.77 | 3.72 | 0.51 | 2.7 | 1.82 | 0.92 | -0.33 | 0.81 | 13.4 | 17.1 | 6.67
2 | Cc1ccc(O)cc1Nc1ccnc2ccc(S(C)(=O)=O)cc12 | 94.1 | 87.2 | 89.9 | 4.41 | 3.85 | 6.63 | 8.39 | 3.29 | 3.19 | 1.1 | 1.21 | 3.67 | 11.8 | 1.33 | 2.12 | -1.23 | 0.26 | 70.1 | 71.1 | 13.2
3 | COc1cccc(-n2ncc3c(N/N=C/c4ccc(C)cc4)ncnc32)c1 | 16.5 | 7.32 | 16.2 | 5.92 | 22.9 | 21.4 | 82.2 | 2.51 | 15.3 | 2.28 | 3.5 | 5.68 | 3.83 | 1.5 | 1.98 | -0.38 | 1.11 | 6.36 | 19.1 | 6.06
4 | FC(F)(F)c1ccc(-c2nn3ncccc3c2-c2ccnc(Nc3ccc4c(c3)OCCO4)n2)cc1 | 21.2 | 0.59 | 15.1 | -3.01 | -2.92 | 0.23 | 0.63 | -0.78 | 0.97 | 5.77 | 4.7 | 7.49 | 24.3 | -0.67 | -0.89 | 6.03 | 4.36 | -0.31 | 9.68 | 6.76
5 | CC(C)c1ccc(Nc2nccc(-c3cnn4ncccc34)n2)cc1 | 6.49 | 4 | 8.83 | 11.8 | 53.1 | 10.2 | 48.2 | 2.81 | 8.71 | 0.75 | 1.41 | 2.68 | 8.98 | 2.04 | 8.72 | 0.01 | 6.19 | 5.7 | 14.6 | 68.6
6 | NS(=O)(=O)c1ccc(NC=C2C(=O)Nc3ccc4ncsc4c32)cc1 | 26.5 | 12.2 | 43.8 | 12.2 | 26.7 | 6.96 | 29.7 | 3.96 | 6.03 | 2.7 | 15.1 | 9.37 | 50.7 | 2.72 | 23.6 | 22.7 | 63.7 | 60.5 | 71 | 68.4
7 | CN(c1ccc(NC(=O)Nc2ccc(OC(F)(F)F)cc2)cc1)c1ccnc(Nc2cccc(S(N)(=O)=O)c2)n1 | 53.5 | 25.2 | 77.3 | -1.04 | 0.46 | 1.9 | 2.39 | 0.67 | 3.26 | 10.6 | 67.3 | 2.28 | 12.8 | 0.3 | 1.31 | -2.38 | -1.69 | 78.8 | 99.6 | 37.5
8 | COc1cc2ncnc(Nc3ccc(C)c(O)c3)c2cc1OC | 56.2 | 44.9 | 75.1 | 12.2 | 11 | 5.04 | 6.96 | 2.18 | 3.05 | 1.63 | 1.28 | 1.62 | 12.6 | 1.49 | 0.53 | -1.17 | 2.14 | 75.4 | 72 | 9.08
9 | COc1cccc(-n2ncc3c(N/N=C/c4ccc(S(C)(=O)=O)cc4)ncnc32)c1 | 69.8 | 17 | 55.7 | -6.32 | -5.27 | 2.59 | 1.06 | 0.2 | 0.63 | -2.33 | 0.29 | 1.39 | 6.92 | 1.22 | 11.5 | -4.07 | 5.53 | 31.4 | 66.4 | 16
10 | Cc1ccc2c(-c3ccnc(Nc4ccc5c(c4)OCCO5)n3)c(-c3ccc(C(F)(F)F)cc3)nn2n1 | 5.39 | 1.01 | 2.01 | -4.21 | 0.39 | -0.36 | 1.45 | 1.35 | 0.34 | -1.23 | 1.1 | 1.09 | 1.09 | 0.16 | -1.16 | -2.23 | 1.23 | -0.67 | 2.81 | -0.52
11 | CCn1c(-c2nonc2N)nc2c(C#CC(C)(C)O)nc(OCCNC)cc21 | 4.65 | 5.42 | 8.69 | 5.39 | 3.53 | 6.39 | 5.58 | 0.83 | 1.9 | 0.63 | 0.12 | 1.27 | 2.83 | 2.5 | 3.3 | -2.54 | -0.89 | 16.2 | 64.8 | 4.99
12 | Nc1nccc(-c2c(-c3ccc(F)cc3)ncn2CCCN2CCOCC2)n1 | 4.47 | 5.16 | 6.92 | 9.8 | 8.95 | 0.02 | 3.74 | 2.13 | 5.23 | 1.35 | 2.18 | 2.73 | 17.8 | 1.23 | 0.43 | -0.85 | -0.57 | 4.12 | 11.2 | 3.2
13 | COC(=O)c1cncc(/C=C/c2c(C)cc(O)cc2C)c1 | 20 | 8.77 | 37.5 | 2.87 | 2.99 | 3.1 | 0.15 | 5.13 | 2.83 | 0.96 | 1.55 | 2.46 | 4.21 | 0.81 | 2.05 | -1.76 | 0.99 | 2.37 | 4.91 | 32.9
